# Laboratory results: PubChem BioAssay (NCATS)
# Values without a mark were called inactive. Inconclusive results are not listed. Entries that show only a call come without a potency. Calls of active or inactive are those of the source. Unless noted, calls follow the shape of the dose curve; as a rule, active = well fitted curve in the direction sought with a large enough effect; inconclusive = small, poorly fitted or top-dose-only effect, or another doubt; inactive = no such curve, though single readings can be large; an effect the other way counts as inactive or inconclusive.
# Key:
# [1] = test system: HeLa; experiment: Primary qHTS to identify gynecologic anti-cancer compounds using libraries of approved drugs and bioactive compounds (AID 1345084); settings: Gynecologic cancer cell panel viability, ATPlite luminescence, 48 h; series mostly up to 57.5 µM; also: nearly all actives have a fitted effect of over 55% in size; also: potency is read from the fitted curve at half-maximal effect
# Summary of the method: (§1)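 Measured: luminescence after ATPlite addition (15 min, RT). Exposure: 48 h, 37 C, 5% CO2.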
# [2] = test system: Hek293T; experiment: as above; settings: Gynecologic cancer cell panel viability, ATPlite luminescence, 48 h, control line for the selectivity index; series mostly up to 57.5 µM
# Summary of the method: as §1
# [3] = test system: JEG-3; experiment: as above; settings: Gynecologic cancer cell panel viability, ATPlite luminescence, 48 h; series mostly up to 57.5 µM
# Summary of the method: as §1
# [4] = test system: OV90; experiment: as above; settings: Gynecologic cancer cell panel viability, ATPlite luminescence, 48 h; series mostly up to 57.5 µM
# Summary of the method: as §1
# [5] = test system: PA-1; experiment: as above; settings: Gynecologic cancer cell panel viability, ATPlite luminescence, 48 h; series mostly up to 57.5 µM
# Summary of the method: as §1
# [6] = test system: SKOV3; experiment: as above; settings: Gynecologic cancer cell panel viability, ATPlite luminescence, 48 h; series mostly up to 57.5 µM
# Summary of the method: as §1
# [7] = test system: Tov112D; experiment: as above; settings: Gynecologic cancer cell panel viability, ATPlite luminescence, 48 h; series mostly up to 57.5 µM
# Summary of the method: as §1
# [8] = test system: Tov-21-G; experiment: as above; settings: Gynecologic cancer cell panel viability, ATPlite luminescence, 48 h; series mostly up to 57.5 µM
# Summary of the method: as §1
# [9] = Drug repurposing screens with cells derived from glioblastoma tumor samples (AID 1345199); settings: GBM patient neurospheres viability, ATP luminescence, 48 h; also: nearly all actives have a fitted effect of over 40% in size; also: potency is read from the fitted curve at half-maximal effect
# Summary of the method: (§2)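 Primary testing used CD133+ neurospheres from four GBM patients, seven concentrations, 48 h exposure and ATP-based viability; confirmation added three slower-growing patient lines.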
# [10] = test system: astro; experiment: as above; settings: viability, ATP luminescence, 48 h; series mostly up to 45.9 µM
# Summary of the method: as §2
# [11] = qHTS assay for small molecule activators of the human pregnane X receptor (PXR) signaling pathway (AID 720659; call rule not given here)
# [12] = molecular target: Nuclear receptor subfamily 1 group I member 2 (Rattus norvegicus) (UniProt Q9R1A7); experiment: qHTS assay for small molecule activators of the rat pregnane X receptor (rPXR) signaling pathway (AID 651751; call rule not given here); settings: rPXR reporter cells, luciferase (One-Glo), 24 h
# [13] = at 45.9 µM (top of the series), tumour line D
# [14] = at 46 µM (top of the series), tumour line A
# [15] = at 46.1 µM (top of the series), tumour line C
# [16] = at 45.9 µM (top of the series), tumour line B
# Sequence of Nuclear receptor subfamily 1 group I member 2 (Rattus norvegicus) (Q9R1A7 whole entry, looked up): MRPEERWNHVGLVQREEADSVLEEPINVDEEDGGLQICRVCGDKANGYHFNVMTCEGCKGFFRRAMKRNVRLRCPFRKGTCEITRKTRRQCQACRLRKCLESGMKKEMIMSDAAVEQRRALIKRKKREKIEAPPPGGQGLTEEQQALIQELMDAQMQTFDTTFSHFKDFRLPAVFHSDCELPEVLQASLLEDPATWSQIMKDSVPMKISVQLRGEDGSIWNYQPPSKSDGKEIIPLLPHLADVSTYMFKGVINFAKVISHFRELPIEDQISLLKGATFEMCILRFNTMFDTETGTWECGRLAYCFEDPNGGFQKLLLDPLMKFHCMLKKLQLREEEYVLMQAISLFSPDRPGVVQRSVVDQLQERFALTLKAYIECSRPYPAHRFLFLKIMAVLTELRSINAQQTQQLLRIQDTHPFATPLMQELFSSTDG
compound,measurement,setting,value
CN(C)c1ccc(C2Nc3ccc4ccccc4c3C3=C2C(=O)CC(C)(C)C3)cc1Br (stereo not drawn),Potency,[1],inactive
same,Potency,[2],inactive
same,Potency,[3],inactive
same,Potency,[4],inactive
same,Potency,[5],inactive
same,Potency,[6],inactive
same,Potency,[7],inactive
NC(N)=NC(=O)c1nc(Cl)c(N)nc1N,Potency,[1],inactive
same,Potency,[2],inactive
same,Potency,[3],inactive
same,Potency,[4],inactive
same,Potency,[5],inactive
same,Potency,[6],inactive
same,Potency,[8],inactive
same,Potency,[7],inactive
same,"activity, negative = cell killing",[9]; [13],-15.1%
same,"activity, negative = cell killing",[9]; [14],18.9%
same,"activity, negative = cell killing",[9]; [15],-11.2%
same,Potency,[10],inactive
same,outcome,[11],inactive
CNC[C@H](O)c1cccc(O)c1,Potency,[1],inactive
same,Potency,[2],inactive
same,Potency,[3],inactive
same,Potency,[4],inactive
same,Potency,[5],inactive
same,Potency,[6],inactive
same,Potency,[8],inactive
same,Potency,[7],inactive
same,"activity, negative = cell killing",[9]; [16],-2.77%
same,"activity, negative = cell killing",[9]; [13],6.94%
same,"activity, negative = cell killing",[9]; [15],-5.24%
same,Potency,[10],inactive
same,max response,[12],1.25%
same,outcome,[11],inactive
CCOc1cc(C(=O)Nc2ccc(Cl)c(-c3nc4ccccc4[nH]3)c2)cc(OCC)c1OCC,Potency,[1],inactive
same,Potency,[2],inactive
same,Potency,[3],inactive
same,Potency,[4],inactive
same,Potency,[5],inactive
same,Potency,[8],inactive
same,Potency,[7],inactive
N=c1nc(N2CCCCC2)cc(N)n1O,Potency,[1],inactive
same,Potency,[2],inactive
same,Potency,[3],inactive
same,Potency,[4],inactive
same,Potency,[5],inactive
same,Potency,[6],inactive
same,Potency,[8],inactive
same,Potency,[7],inactive
same,Potency,[10],inactive
CC[C@H](Nc1ncnc2nc[nH]c12)c1nc2cccc(F)c2c(=O)n1-c1ccccc1,"activity change, negative = cytotoxicity",[1],-8.83% [at 11.6 µM]
same,"activity change, negative = cytotoxicity",[2],-17.7% [at 11.6 µM]
same,"activity change, negative = cytotoxicity",[3],-10.7% [at 11.6 µM]
same,"activity change, negative = cytotoxicity",[4],-4.59% [at 11.6 µM]
same,"activity change, negative = cytotoxicity",[5],0.976% [at 11.6 µM]
same,"activity change, negative = cytotoxicity",[8],-9.1% [at 11.6 µM]
same,"activity change, negative = cytotoxicity",[7],-0.869% [at 11.6 µM]
Cc1oncc1C(=O)Nc1ccc(C(F)(F)F)cc1,Potency,[1],25.1 µM (active)
same,Potency,[2],14.1 µM (active)
same,Potency,[3],25.1 µM (active)
same,Potency,[4],17.8 µM (active)
same,Potency,[5],11.2 µM (active)
same,Potency,[6],25.1 µM (active)
same,Potency,[8],25.1 µM (active)
same,Potency,[7],20 µM (active)
same,Potency,[10],10 µM (active)
O=C(c1cc(Cc2n[nH]c(=O)c3ccccc23)ccc1F)N1CCN(C(=O)C2CC2)CC1,Potency,[1],inactive
same,Potency,[2],inactive
same,Potency,[3],inactive
same,Potency,[4],inactive
same,Potency,[5],inactive
same,Potency,[8],inactive
same,Potency,[7],inactive
NCCCC(N)(C(=O)O)C(F)F (stereo not drawn),Potency,[1],inactive
same,Potency,[2],inactive
same,Potency,[3],inactive
same,Potency,[4],inactive
same,Potency,[5],inactive
same,Potency,[6],inactive
same,Potency,[8],inactive
same,Potency,[7],inactive
same,Potency,[10],inactive
O=c1n(CCCN2CCN(c3cccc(Cl)c3)CC2)nc2ccccn12,Potency,[1],inactive
same,Potency,[2],inactive
same,Potency,[3],inactive
same,Potency,[4],inactive
same,Potency,[5],inactive
same,Potency,[6],inactive
same,Potency,[8],inactive
same,Potency,[7],inactive
same,Potency,[10],inactive
Cc1ccc(N(CC2=NCCN2)c2cccc(O)c2)cc1,Potency,[1],inactive
same,Potency,[2],inactive
same,Potency,[3],inactive
same,Potency,[4],inactive
same,Potency,[5],inactive
same,Potency,[6],inactive
same,Potency,[8],inactive
same,"activity, negative = cell killing",[9]; [16],-13.6%
same,"activity, negative = cell killing",[9]; [15],-7.27%
same,Potency,[9]; tumour line A,14.1 µM (active)
same,Potency,[10],inactive
CCCS(=O)(=O)Nc1ccc(F)c(C(=O)c2c[nH]c3ncc(-c4ccc(Cl)cc4)cc23)c1F,Potency,[1],inactive
same,Potency,[2],inactive
same,Potency,[3],inactive
same,Potency,[4],inactive
same,Potency,[5],10 µM (active)
same,Potency,[6],inactive
same,Potency,[7],inactive
CCCc1nc2c(C)cc(-c3nc4ccccc4n3C)cc2n1Cc1ccc(-c2ccccc2C(=O)O)cc1,Potency,[1],inactive
same,Potency,[2],inactive
same,Potency,[3],inactive
same,Potency,[4],inactive
same,Potency,[5],inactive
same,Potency,[6],inactive
same,Potency,[8],inactive
same,Potency,[7],inactive
same,Potency,[10],inactive
Nc1ccc(S(=O)(=O)Nc2ccnn2-c2ccccc2)cc1,Potency,[1],inactive
same,Potency,[2],inactive
same,Potency,[3],inactive
same,Potency,[4],inactive
same,Potency,[5],inactive
same,Potency,[8],inactive
same,Potency,[7],inactive
same,"activity, negative = cell killing","[9]; at 20 µM (top of the series), tumour line C",-5.82%
same,"activity, negative = cell killing","[9]; at 21.2 µM (top of the series), tumour line B",-5.49%
same,"activity, negative = cell killing","[9]; at 21.2 µM (top of the series), tumour line D",-1.62%
same,"activity, negative = cell killing","[9]; at 21.3 µM (top of the series), tumour line A",-21.3%
same,Potency,[10],inactive
NCCc1ccc(O)c(O)c1,Potency,[1],inactive
same,Potency,[2],inactive
same,Potency,[3],inactive
same,Potency,[4],inactive
same,Potency,[5],inactive
same,Potency,[8],inactive
same,Potency,[7],inactive
same,"activity, negative = cell killing",[9]; [16],-2.97%
same,"activity, negative = cell killing",[9]; [13],1.17%
same,"activity, negative = cell killing",[9]; [14],-12.4%
same,"activity, negative = cell killing",[9]; [15],13.2%
same,Potency,[10],inactive
Oc1ccc(C2CNCCc3c2cc(O)c(O)c3Cl)cc1 (stereo not drawn),Potency,[1],inactive
same,Potency,[2],inactive
same,Potency,[3],inactive
same,Potency,[4],inactive
same,Potency,[5],inactive
same,Potency,[6],inactive
same,Potency,[8],inactive
same,Potency,[7],inactive
same,"activity, negative = cell killing",[9]; [15],2.51%
same,Potency,[10],inactive
CCc1cncnc1N1CCN(Cc2nc3ccc(C(F)(F)F)cc3[nH]2)CC1,Potency,[1],inactive
same,Potency,[2],inactive
same,Potency,[3],inactive
same,Potency,[4],inactive
same,Potency,[5],inactive
same,Potency,[8],inactive
same,Potency,[7],inactive
CC(C)(Sc1ccc(CCN(CCCCC2CCCCC2)C(=O)NC2CCCCC2)cc1)C(=O)O,Potency,[1],inactive
same,Potency,[2],inactive
same,Potency,[3],inactive
same,Potency,[4],inactive
same,Potency,[5],inactive
same,Potency,[6],inactive
same,Potency,[8],inactive
same,Potency,[7],inactive
same,max response,[12],-3.94%
same,outcome,[11],inactive
Cn1cc(-c2ccc3nnc(C(F)(F)c4ccc5ncccc5c4)n3n2)cn1,Potency,[1],inactive
same,Potency,[2],inactive
same,Potency,[3],inactive
same,Potency,[4],inactive
same,Potency,[5],inactive
same,Potency,[8],inactive
same,Potency,[7],inactive
Cn1cnc2c(F)c(Nc3ccc(Br)cc3Cl)c(C(=O)NOCCO)cc21,Potency,[1],inactive
same,Potency,[2],inactive
same,Potency,[3],inactive
same,Potency,[4],1.58 µM (active)
same,Potency,[5],inactive
same,Potency,[6],inactive
same,Potency,[7],inactive
